Six compounds from PubChem BioAssay can be followed below.

The source made the active and inactive calls. Unless noted, how the calls were made is not given here.

A short description of test [1]: compounds binding Alexa647 anti-His antibody – biochemical, small-molecule microarray, 635 nm fluorescence, artefact control for SMM control protein annotation, primary screen (AID 1128).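 Further: score merges feature fluorescence with signal-to-noise for each printed compound spot.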 The settings on record: higher = more signal.
Test [2] has as its system Human papillomavirus type 1a E7 protein (residues 1-88). The test is described as follows: HPV1a E7 small-molecule binders, primary screen, biochemical, small-molecule microarray, residues 1-88, 635 nm (AID 1129). The settings on record: small-molecule microarray binding, fluorescence 635 nm; higher = more signal.
Test [3] addresses Focal adhesion kinase 1 (Homo sapiens) (UniProt Q05397). The test is described as follows: PTK2 protein binding on printed compound slides – biochemical, small-molecule microarray, 635/667 nm fluorescence, BSA, DTT, primary screen (AID 1130).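 Further: composite of spot emission at 667 nm and signal to noise over triplicate slides.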 The settings on record: 635 nm fluorescence, higher = more signal.
Test [4] deals with Fibrinogen (Alexa647-labelled). The experiment in a line: Alexa647-fibrinogen binding to printed small molecules – biochemical, small-molecule microarray, 635/667 nm fluorescence, artefact control for SMM control-protein annotation, profiling panel (AID 1131).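 Further: z-score merges 667 nm fluorescence with per-spot signal-to-noise over triplicate slides.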 As to conditions: fibrinogen-A647 binding fluorescence, higher = more signal.
The target in test [5] is Follistatin (Homo sapiens) (UniProt P19883). The experiment in a line: FST protein binding to printed compounds – biochemical, small-molecule microarray, 635/667 nm fluorescence, primary screen (AID 1132). The settings on record: 635 nm fluorescence, higher = more signal.
Test [6] deals with Fibroblast growth factor 2 (Homo sapiens) (UniProt P09038). The experiment in a line: basic fibroblast growth factor binding to printed compounds – biochemical, small-molecule microarray, 635/667 nm fluorescence, primary screen (AID 1133). As to conditions: FGF2, fluorescence 635/667, higher = more signal.
Test [7] can be described thus: JC-1 mitochondrial potential readout, lung cancer cells – cell-based, A549, JC-1 fluorescence, basal, 24 h, 100 nL, profiling panel (AID 1138).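 Further: A549 lung adenocarcinoma cells under basal conditions with no added stimulus; test concentration not given here.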 The settings on record: higher = more signal.
The subject of a further test is Lefty1. The test is described as follows: Lefty1 protein binding to printed compounds – biochemical, small-molecule microarray, 635/667 nm fluorescence, primary screen (AID 1139). The settings on record: fluorescence 635/667, higher = more signal.
The test system of test [8] is wheat germ agglutinin (Triticum aestivum), Alexa647-labelled. The test is described as follows: Alexa647-WGA lectin binding to printed small molecules – biochemical, small-molecule microarray, 635/667 nm fluorescence, artefact control for SMM control-protein annotation, profiling panel (AID 1140).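 Further: score merges 667 nm feature emission with signal to noise over triplicate slides.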 As to conditions: WGA-A647 binding, 635 nm fluorescence, higher = more signal.

In test [9] the target is Luciferin 4-monooxygenase (Photinus pyralis) (UniProt P08659). The experiment in a line: inhibition of purified Photinus pyralis luciferase – biochemical, luminescence, purified enzyme, 2006 set, primary screen (AID 1141).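 Further: cell-free assay with purified firefly luciferase at 100 ng per well in PBS; test concentration not given here.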 The settings on record: purified firefly luciferase, SteadyGlo luminescence, 30 min; higher = more signal, called active from +8 up or from −8 down.
Test [10] deals with Wnt5a (protein binding on small-molecule microarray). The test is described as follows: small molecules binding Wnt5a protein – biophysical, small-molecule microarray, 635/667 nm fluorescence, primary screen (AID 1142).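 Further: fluorescence read at 667 nm with signal to noise per printed feature.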 The settings on record: 635 nm fluorescence, higher = more signal.
Test [11] can be described thus: ATP-based viability of Huh7 replicon cells – cell-based, CellTiter-Glo luminescence, basal, 48 h, cytotoxicity control for HCV replication inhibitor project, primary screen (AID 1143).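 Further: Huh7 hepatoma cells carrying a hepatitis C replication reporter with no stimulus; test concentration not given here.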 The settings on record: higher = more signal, called active from +8 up or from −8 down.
Test [12] in a line: Pseudomonas biofilm growth suppression – PAO1 strain, BacTiter-Glo luminescence, LB-PBS, primary screen (AID 1144). The settings on record: P. aeruginosa PAO1 biofilm, 12 h, higher = more signal.
A short description of test [13]: basal CRE-LacZ reporter activity in PC12 – cell-based, unstimulated, primary screen (AID 1145). As to conditions: no forskolin, luminescence, 4.5 h, higher = more signal, called active from +8 up or from −8 down.
Test [14] can be described thus: forskolin-driven CRE-LacZ activity in PC12 – cell-based, CRE-LacZ reporter, forskolin-stimulated, primary screen (AID 1146).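 Further: PC12 cells with 6xCRE LacZ reporter stimulated by forskolin 10 µM; beta-galactosidase reporter signal reflecting CREB driven transcription.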 The settings on record: luminescence, 4.5 h, higher = more signal, called active from +8 up or from −8 down.
For test [15], the target named is Streptavidin (Streptomyces avidinii) (UniProt P22629). The test is described as follows: compounds binding control protein streptavidin – biophysical, small-molecule microarray, 635/667 nm fluorescence, artefact control for SMM compound annotation, primary screen (AID 1147).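 Further: signal reflects streptavidin binding to arrayed compounds as a control protein.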 As to conditions: higher = more signal.
A short description of test [16]: probe aInhba binding on compound microarray – biochemical, small-molecule microarray, 635/667 nm fluorescence, primary screen (AID 1148).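 Further: score merges 667nm spot fluorescence with signal-to-noise for antibody binding to printed compounds.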 The settings on record: higher = more signal.
The target of test [17] is Torsin-1A (Homo sapiens) (UniProt O14656). The experiment in a line: TOR1A wild-type binding on microarray – cell lysate, small-molecule microarray, lysate, 635/667 nm, primary screen (AID 1149). The settings on record: COS7 hTOR1A-WT lysate, 635 nm fluorescence, higher = more signal.
Test [18] has the same target. The test is described as follows: torsin A mutant lysate binding on microarrays – cell lysate, small-molecule microarray, COS7 lysate, 635/667 nm fluorescence, primary screen (AID 1150).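 Further: score pools 667 nm emission and signal to noise measuring lysate protein binding.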 As to conditions: COS7 hTOR1A mutant lysate, 635 nm fluorescence, higher = more signal.
The subject of test [19] is Sonic hedgehog protein (Shh). The test is described as follows: Sonic hedgehog microarray binding compounds – biochemical, small-molecule microarray, 635/667 nm fluorescence, primary screen (AID 1151).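 Further: Shh protein binding to compounds spotted on small-molecule microarray slides; score combines spot fluorescence intensity with signal-to-noise across triplicate slides.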 As to conditions: 635 nm fluorescence, higher = more signal.

Sequence of Luciferin 4-monooxygenase (Photinus pyralis) (P08659 whole entry, looked up): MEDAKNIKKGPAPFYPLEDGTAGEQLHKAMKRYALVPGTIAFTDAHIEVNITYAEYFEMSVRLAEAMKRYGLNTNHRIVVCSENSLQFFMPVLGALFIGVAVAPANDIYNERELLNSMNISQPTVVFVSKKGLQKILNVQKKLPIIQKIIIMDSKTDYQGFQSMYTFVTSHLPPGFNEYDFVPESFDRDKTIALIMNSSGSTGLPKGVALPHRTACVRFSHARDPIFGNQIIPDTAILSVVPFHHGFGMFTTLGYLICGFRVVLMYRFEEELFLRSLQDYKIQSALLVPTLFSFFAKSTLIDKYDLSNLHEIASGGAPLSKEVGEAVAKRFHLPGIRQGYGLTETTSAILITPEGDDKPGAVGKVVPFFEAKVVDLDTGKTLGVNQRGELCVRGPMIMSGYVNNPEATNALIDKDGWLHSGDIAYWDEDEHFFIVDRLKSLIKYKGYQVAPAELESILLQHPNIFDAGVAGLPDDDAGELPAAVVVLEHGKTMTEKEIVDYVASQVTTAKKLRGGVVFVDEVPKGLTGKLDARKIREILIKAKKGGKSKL
Sequence of Torsin-1A (Homo sapiens) (O14656 whole entry, looked up): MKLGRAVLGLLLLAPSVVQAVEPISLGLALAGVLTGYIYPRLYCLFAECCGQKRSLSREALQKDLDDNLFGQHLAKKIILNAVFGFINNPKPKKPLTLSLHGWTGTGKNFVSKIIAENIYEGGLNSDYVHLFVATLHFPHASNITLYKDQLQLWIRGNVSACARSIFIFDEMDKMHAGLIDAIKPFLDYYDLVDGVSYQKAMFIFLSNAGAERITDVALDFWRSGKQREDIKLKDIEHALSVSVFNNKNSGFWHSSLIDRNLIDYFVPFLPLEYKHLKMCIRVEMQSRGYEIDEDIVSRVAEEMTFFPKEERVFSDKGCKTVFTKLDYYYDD
Sequence of Follistatin (Homo sapiens) (P19883 whole entry, looked up): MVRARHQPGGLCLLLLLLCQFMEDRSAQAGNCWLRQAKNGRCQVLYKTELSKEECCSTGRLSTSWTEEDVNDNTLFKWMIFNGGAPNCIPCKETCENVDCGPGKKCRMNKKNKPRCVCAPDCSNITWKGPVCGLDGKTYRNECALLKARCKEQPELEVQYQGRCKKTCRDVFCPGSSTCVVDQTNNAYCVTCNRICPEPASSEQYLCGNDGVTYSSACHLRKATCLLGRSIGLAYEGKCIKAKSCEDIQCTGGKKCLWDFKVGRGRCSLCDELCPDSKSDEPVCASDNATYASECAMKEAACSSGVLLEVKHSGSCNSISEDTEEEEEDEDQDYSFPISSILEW
Sequence of Focal adhesion kinase 1 (Homo sapiens) (Q05397 whole entry, looked up): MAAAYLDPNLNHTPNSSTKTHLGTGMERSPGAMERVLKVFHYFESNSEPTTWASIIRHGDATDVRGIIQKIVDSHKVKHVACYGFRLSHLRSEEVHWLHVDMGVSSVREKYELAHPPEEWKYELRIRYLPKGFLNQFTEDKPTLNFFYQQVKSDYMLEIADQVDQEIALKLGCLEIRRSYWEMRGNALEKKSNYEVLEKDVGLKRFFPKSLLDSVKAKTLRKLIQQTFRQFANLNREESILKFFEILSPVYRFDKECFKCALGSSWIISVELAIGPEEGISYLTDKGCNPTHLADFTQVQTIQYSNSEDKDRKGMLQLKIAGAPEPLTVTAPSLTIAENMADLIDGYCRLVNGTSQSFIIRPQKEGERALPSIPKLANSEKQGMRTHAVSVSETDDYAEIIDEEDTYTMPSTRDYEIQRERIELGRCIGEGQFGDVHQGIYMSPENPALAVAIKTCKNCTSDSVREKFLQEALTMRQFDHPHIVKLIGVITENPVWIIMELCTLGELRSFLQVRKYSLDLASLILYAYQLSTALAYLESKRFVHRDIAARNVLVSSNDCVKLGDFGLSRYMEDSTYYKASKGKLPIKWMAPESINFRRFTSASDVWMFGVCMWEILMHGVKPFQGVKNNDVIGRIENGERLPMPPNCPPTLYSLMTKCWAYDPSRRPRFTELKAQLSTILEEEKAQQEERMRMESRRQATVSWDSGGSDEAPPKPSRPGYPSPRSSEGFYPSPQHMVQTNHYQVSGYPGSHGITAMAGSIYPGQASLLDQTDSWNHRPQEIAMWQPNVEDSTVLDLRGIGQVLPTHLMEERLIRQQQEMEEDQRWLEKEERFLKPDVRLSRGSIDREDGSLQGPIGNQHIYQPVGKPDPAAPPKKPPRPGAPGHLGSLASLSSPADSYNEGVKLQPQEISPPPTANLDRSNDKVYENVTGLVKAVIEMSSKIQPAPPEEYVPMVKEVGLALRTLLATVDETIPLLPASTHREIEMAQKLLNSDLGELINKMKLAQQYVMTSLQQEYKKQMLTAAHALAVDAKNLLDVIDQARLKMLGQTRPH
Sequence of Fibroblast growth factor 2 (Homo sapiens) (P09038 whole entry, looked up): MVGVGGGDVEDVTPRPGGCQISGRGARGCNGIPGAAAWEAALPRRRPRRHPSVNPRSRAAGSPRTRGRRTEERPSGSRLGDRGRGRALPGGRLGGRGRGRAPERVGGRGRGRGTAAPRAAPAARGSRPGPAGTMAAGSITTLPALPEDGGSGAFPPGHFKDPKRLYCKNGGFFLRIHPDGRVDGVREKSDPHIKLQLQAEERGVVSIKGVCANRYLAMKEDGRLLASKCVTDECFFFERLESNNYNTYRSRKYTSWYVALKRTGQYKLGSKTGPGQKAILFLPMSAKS
Sequence of Streptavidin (Streptomyces avidinii) (P22629 whole entry, looked up): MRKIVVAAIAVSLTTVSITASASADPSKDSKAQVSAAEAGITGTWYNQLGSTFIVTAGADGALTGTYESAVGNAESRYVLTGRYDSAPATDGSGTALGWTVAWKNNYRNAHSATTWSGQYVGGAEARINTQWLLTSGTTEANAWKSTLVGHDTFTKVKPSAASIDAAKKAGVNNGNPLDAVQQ

As to `C[C@H]1COC(=O)[C@@H]2CCCN2C(=O)[C@@H](C)COC(=O)[C@H](Cc2ccccc2)NC1=O`, the composite z-score in test [1] came out at 0.305; in [2] it was 0.767; in [3], 0.0349; in test [4], 0.208; in [5], 0.42; in [6], 0.458. For the same compound, the composite z-score is 0.96 with Lefty1; 0.111 in [8]; 0.0398 in [10]; 0.0706 in [15]; -0.045 in test [16]; 0.146 with Torsin-1A (Homo sapiens) [17]. For the same compound, the values for the composite z-score (in the test with Torsin-1A (Homo sapiens) [18]; in [19]) were 0.0507 and 0.515, respectively. Further, the z-score in test [7] was -0.731; in test [9] it was 1.48 (inactive); in [11], 0.257 (inactive); in test [12], -0.0355 (inactive); in [13], -0.468 (inactive); in test [14], 0.574 (inactive).
Turning to `CCCNC(=O)OC[C@H]1O[C@H](CCON=C(C)CCN2CCc3nc(CC)c(CC)cc3C2)C=C[C@@H]1Oc1ccc(OC)cc1`, the composite z-score in test [1] was 0.869; in [2], -0.476; in test [3], 0.512; in test [4] it was 0.564; in [5], 0.248; in test [6], -0.167. For the same compound, the composite z-score in the test on Lefty1 is 0.374; in [8], 0.316; in [10], -0.0552; in test [15], 0.333; in test [16] it was -0.0405; in the test with Torsin-1A (Homo sapiens) [17], 0.686. Further, the composite z-score worked out at 0.481 with Torsin-1A (Homo sapiens) [18] and 0.391 in test [19]. In addition, the z-score in [7] was 0.77; in test [9] it was -0.512 (inactive); in [11], -2.1 (inactive); in test [12], -0.546 (inactive); in test [13], 10.3 (active); in [14], 0.82 (inactive).
Turning to `O=C1[C@H]2[C@H]3[C@H](O)[C@H](O)CC(=NOCc4ccccc4)[C@@H]3CC[C@H]2C(=O)N1c1ccc(F)cc1F`, the composite z-score is -0.0523 in test [1]; -0.406 in [2]; 0.757 in [3]; 0.416 in test [4]; 0.072 in test [5]; 0.359 in test [6]. Moreover, the composite z-score in the test on Lefty1 was -0.0459; in test [8], -0.141; in test [10] it was -0.0167; in [15], 0.0494; in test [16], -0.104; with Torsin-1A (Homo sapiens) [17] it was -0.111. Further, the composite z-score in the test with Torsin-1A (Homo sapiens) [18] is -0.153; in test [19], 0.068. For the same compound, the z-score is -0.332 in [7]; 0.0336 (inactive) in [9]; -1.69 (inactive) in test [11]; -1 (inactive) in [12]; -0.469 (inactive) in test [13]; -0.445 (inactive) in test [14].
With `CCCNC(=O)OC[C@H]1O[C@H](CCON=Cc2ccc(C(=O)N3[C@H](c4ccc(C)cc4)[C@@H](C)CC[C@H]3C(=O)OC)cc2)C=C[C@@H]1Oc1ccc(OC)cc1`, the composite z-score amounted to 1.77 in [1]; 0.838 in [2]; 0.315 in test [3]; 0.88 in [4]; 0.277 in test [5]; 0.666 in test [6]. Besides, the composite z-score in the test with Lefty1 was 0.58; in test [8], 0.236; in test [10], 0.157; in test [15], 0.0335; in test [16], -0.105; in the test with Torsin-1A (Homo sapiens) [17] it was 0.436. Also, the composite z-score was 0.853 with Torsin-1A (Homo sapiens) [18] and 0.396 in test [19]. For the same compound, the z-score in [7] was -0.195; in [9], 0.407 (inactive); in test [11], -1.73 (inactive); in [12], 0.0699 (inactive); in test [13] it was 2.55 (inactive); in test [14], 1.16 (inactive).
Consider `CC(C)(C)N1C(=O)[C@H]2[C@H]3[C@H](O)[C@H](O)CC(=O)[C@H]3CC[C@H]2C1=O`, for which the composite z-score in test [1] was 0.875; in [2], 0.496; in test [3], -0.246; in [4] it was 0.584; in test [5] it was 0.558; in test [6] it was 0.399. Also, the composite z-score is 0.407 in the test with Lefty1; 0.0902 in test [8]; -0.0509 in test [10]; -0.0955 in test [15]; -0.0405 in [16]; 0.128 in the test with Torsin-1A (Homo sapiens) [17]. Also, the composite z-score with Torsin-1A (Homo sapiens) [18] is 0.29; in test [19], 0.696. For the same compound, the z-score in [7] is -0.714; in test [9] it was 0.206 (inactive); in [11] it was -1.06 (inactive); in test [12], 0.925 (inactive); in test [13], 0.62 (inactive); in [14], 0.95 (inactive).
As for `CC[C@@H](c1ccccc1)n1c(=O)n2n(c1=O)[C@H]1[C@H](O)[C@@H]3O[C@@H]3C(=NOC[C@@H](O)COCc3ccco3)[C@H]1CC2`, the composite z-score was -0.74 in [1]; -0.629 in [2]; 0.587 in test [3]; -1.9 in test [4]; 0.361 in test [5]; 0.167 in test [6]. Further, the composite z-score in the test on Lefty1 is 0.389; in [8], 0.534; in test [10], 0.112; in test [15], -0.715; in [16] it was -0.257; in the test with Torsin-1A (Homo sapiens) [17], -0.354. The composite z-score with Torsin-1A (Homo sapiens) [18] was -0.517; in test [19], 1.07. The z-score in [7] is -0.0823; in [9], -0.47 (inactive); in test [11], 0.456 (inactive); in [12] it was 0.232 (inactive); in test [13] it was 0.704 (inactive); in [14], 0.427 (inactive).
